ELG1 repair inh – blocks ELG1-dependent DNA repair in HEK293T cells; actives 2.3% (n = 330,000); HEK293T ELG1-luciferase reporter, luminescence, 16 h; DNA damage induced by 5-fluorouridine; Potency, µM (top dose mostly 46.1 µM), actives largely listed as inhibitors; note: nearly all actives have a fitted effect of over 55% in size
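HEK293T cells expressing luciferase-tagged ELG1 (2,000/well) received 5-Fluorouridine plus compound or DMSO for 16 hr at 37 °C. Luciferase was read by ONE-Glo luminescence after 30 min at room temperature.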
TSHR antagonist – antagonists of human thyroid stimulating hormone receptor; P16473; TSHR-expressing cells, TSH-stimulated cAMP HTRF, 2 h; active compounds read low; activity change, negative = inhibition, % at 11.5 µM; actives 0.2% (n = 330,000);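 active = activity change below a set negative limit, meaning inhibition stronger than a set level, cut at about -70% in these data; inconclusive = activity change between two set negative limits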
Target sequence (P16473 whole entry, looked up): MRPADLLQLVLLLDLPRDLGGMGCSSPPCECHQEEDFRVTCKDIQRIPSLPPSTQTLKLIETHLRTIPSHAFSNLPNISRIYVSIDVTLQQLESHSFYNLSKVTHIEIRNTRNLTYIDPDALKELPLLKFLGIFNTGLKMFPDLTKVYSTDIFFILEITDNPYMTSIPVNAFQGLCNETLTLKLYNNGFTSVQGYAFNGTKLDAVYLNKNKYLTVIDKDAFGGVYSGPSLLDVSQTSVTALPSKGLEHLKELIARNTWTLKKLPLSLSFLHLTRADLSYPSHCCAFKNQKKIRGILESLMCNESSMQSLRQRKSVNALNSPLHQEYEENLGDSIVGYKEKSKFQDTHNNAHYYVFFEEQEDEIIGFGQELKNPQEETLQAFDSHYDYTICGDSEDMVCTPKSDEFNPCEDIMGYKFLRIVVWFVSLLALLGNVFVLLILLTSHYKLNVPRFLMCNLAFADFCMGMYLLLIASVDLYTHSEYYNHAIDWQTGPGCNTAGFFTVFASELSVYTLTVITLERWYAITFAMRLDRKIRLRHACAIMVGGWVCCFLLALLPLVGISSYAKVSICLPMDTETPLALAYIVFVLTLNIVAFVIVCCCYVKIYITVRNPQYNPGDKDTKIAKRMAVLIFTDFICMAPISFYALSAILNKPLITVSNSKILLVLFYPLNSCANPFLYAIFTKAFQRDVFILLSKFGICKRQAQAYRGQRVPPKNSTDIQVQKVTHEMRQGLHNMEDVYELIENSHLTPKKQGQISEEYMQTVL
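Read-out is FRET at 665 nm (cryptate excitation 337 nm) from a cryptate-tagged anti-cAMP antibody, competed by cell cAMP against cAMP-d2. Compounds are tested on freshly harvested TSHR cells challenged with 4nM TSH (EC80) for 2 hours at 37 deg C.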
VP16 counter – Gal4-VP16 reporter inhibition counter-screen; Drosophila S2 Gal4-VP16 UAS-luciferase, luminescence, 20 h; Potency, µM (doses to about 53.6 µM), most hits filed as inhibitors; actives 3.5% (n = 310,000); AID 2546;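 note: Gal4-VP16 expression switched on by copper sulfate through the metallothionein promoter; nearly all actives have a fitted effect of over 50% in size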
B2AR arrestin – recruits beta-arrestin to the human beta2-adrenergic receptor. AID 492947. Potency, µM (doses to about 46.1 µM), hits mostly activators. beta-arrestin recruitment to beta2AR, cell-based reporter. actives 0.02% (n = 330,000); note: nearly all actives have a fitted effect of over 65% in size
RORg inh – ROR gamma (mouse) transcription inhibition; P51450; Drosophila S2 Gal4-RORgamma UAS-luciferase reporter, 20 h; Potency, µM (doses to about 53.6 µM), usual class: inhibitors; actives 5.4% (n = 310,000); AID 2551; note: nearly all actives have a fitted effect of over 60% in size
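Read-out: Photinus luciferase luminescence; inhibitors lower reporter signal. Insect Schneider cells with Gal4-ROR gamma fusion under metallothionein promoter, UAS reporter; 700 uM final copper sulfate induction, 20 hr, ambient temperature.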
Numbers stand for hits; . = inactive; ? = inconclusive; / = not tested or not shown; [ ] = dose if it differs, or a comment. A selection: hits, their analogues and other compounds. The true share with any hit is near 7.5%. Unless noted, calls come from the whole dose curve; as a rule, active = well fitted curve in the direction sought with a large enough effect; inconclusive = small, poorly fitted or top-dose-only effect, or another doubt; inactive = no such curve, though single readings can be large; an effect the other way counts as inactive or inconclusive.

SMILES | ELG1 repair inh | TSHR antagonist | VP16 counter | B2AR arrestin | RORg inh
O=C(NC(=S)Nc1cccnc1Cl)c1ccco1 | ? | . | . | . | ?
C[C@@H]1CN([C@H](C)CO)C(=O)Cc2cc(NS(=O)(=O)c3cn(C)cn3)ccc2O[C@H]1CN(C)S(=O)(=O)c1ccc(Cl)cc1 | . | . | / | . | /
COC(=O)N1CCC[C@@]2(CCN(c3ncccn3)C2)C1 | / | / | . | / | .
NC(=S)NC(=O)/C=C/c1ccccc1 | ? | . | ? | . | 7.94µM
O=C(N/N=C/c1cc([N+](=O)[O-])ccc1O)c1ccc2c(c1)OCCO2 | . | . | 1.4µM | . | 0.63µM
C[C@H]1CN([C@@H](C)CO)C(=O)c2cccc(NS(=O)(=O)c3ccc(Cl)cc3)c2O[C@@H]1CN(C)CC1CCCCC1 | . | . | / | . | /
COc1ccc(NC(=O)c2cn(-c3ccccc3)nc2-c2ccncc2)cc1 | ? | . | . | . | .
Cc1ccc2nc(NC(=S)NC(=O)c3ccco3)sc2c1 | ? | . | 3.55µM | . | 0.282µM
Cc1cc(/C=N/NC(=O)c2ccc(O)cc2)c(C)n1CC(C)C | ? | . | . | . | 7.9µM
CCOC(=O)CN(Cc1cc(OC)cc(N(C)C)c1OC)C(=O)C1CC(CO[Si](C)(C)C(C)(C)C)=CN1C(=O)OC(C)(C)C (stereo unspecified) | / | / | . | / | .
CC(=O)C1=C(C)OC(N)=C(C#N)C1c1ccncc1 (stereo unspecified) | . | . | 17.8µM | . | ?
COC(=O)CNC(=O)[C@@]1(C)C=C[C@@H](Cc2ccccc2)N1C(=O)OC | / | / | . | / | .
COc1ccc(NC(=O)c2cccc(N3C(=O)C4C5C=CC(C6CC56)C4C3=O)c2)c(OC)c1 (stereo unspecified) | ? | . | . | . | .
COc1ccc(OC)c2nc3c(cc12)CCC3 | . | . | ? | . | 15.8µM
CCCCn1c(N)c(N(C)C(=O)c2ccc(-n3cccn3)cc2)c(=O)[nH]c1=O | . | . | / | . | /
COc1ccc(/C=N/NC(=S)Nc2cc(S(=O)(=O)N3CCOCC3)ccc2N2CCOCC2)cc1O | 7.31µM | . | ? | . | ?
O=C(NC(=S)NCCN1CCOCC1)c1ccccc1Cl | . | . | . | . | .
CCOC(=O)c1sc2nc(C)nc(Nc3ccc(OC)cc3)c2c1C | . | . | . | . | .
O=C(O)c1ccccc1C(=O)NC1CCCc2ccccc21 (stereo unspecified) | . | . | . | . | .
CC(=O)c1ccc2c(c1)c(C#N)c1ccccc1[n+]2[O-] | . | . | . | . | .
CCCCC(=O)Nc1ccc(NC(=S)NC(=O)c2ccco2)cc1OC | . | . | . | . | .
S=c1nccc(-c2ccc3c(c2)CCO3)[nH]1 | ? | . | 6.3µM | . | 3.2µM
COc1ccccc1-c1nc(-c2ccccc2)nc(N2CCN(C)CC2)c1C#N | 21µM | . | . | . | 14µM
O=C(NNc1ccccc1F)c1ccccc1 | 14.6µM | . | . | . | .
COc1ccc2o/c(=N\O)c(C(=O)Nc3ccccc3OC)cc2c1 | . | . | ? | . | 2.8µM
SMILES | ELG1 repair inh | TSHR antagonist | VP16 counter | B2AR arrestin | RORg inh
O=C(COC(=O)/C=C/c1ccccc1)NNC(=O)c1ccccc1F | ? | . | / | . | /
COC(=O)NC(=C(Cl)Cl)S(=O)(=O)c1ccccc1 | / | / | 17.8µM | / | 10µM
O=C(NC(=S)Nc1c(Cl)ccc2nsnc12)c1ccccc1F | . | ? | . | . | 1.41µM
CC(C)C(=O)NC(=S)Nc1ccc(S(=O)(=O)N2CCCC2)cc1 | . | . | ? | . | ?
Cc1cc(C)n2[nH]c(=O)c(N=Nc3cccc(Cl)c3)c2n1 | / | / | . | / | 8.9µM
COc1ccc(-c2csc(NC(=O)C3CC(=O)N(Cc4ccccc4)C3)n2)cc1OC (stereo unspecified) | 12µM | . | . | . | .
C/C=C(\C)C(=O)C[Si](C)(C)c1ccccc1 | / | / | . | / | .
O=C(Nc1c[nH]c(=O)[nH]c1=O)c1cccc([N+](=O)[O-])c1 | . | . | . | . | .
Cc1ccc(/C=C/C(=O)NC(=S)Nc2ccc(S(=O)(=O)Nc3cc(C)on3)cc2)cc1 | . | . | . | . | ?
O=C(N/N=C/c1cc(Br)ccc1O)c1ccncc1 | ? | . | ? | . | 6.3µM
Fc1cccc(CCN2C(=S)NC[C@@H]2CC2CCCCC2)c1 | . | . | 6.31µM | . | 2µM
COc1ccc(CCCc2n[nH]c(=S)o2)cc1C | ? | . | .[10 µM] | . | 10µM
CN1/C(=C/C=N/n2cnnc2)C(C)(C)c2ccccc21 | . | . | 17.8µM | . | .
CC(C)(C)C(=O)N1CCN(c2ccnc3cc(Cl)ccc23)CC1 | ? | . | . | . | .
CCCc1cc2c(=O)c(-c3ccc4c(c3)OCCO4)c(C)oc2cc1OS(C)(=O)=O | 13µM | . | . | . | .
C=CCOn1c(=O)c(-c2ccc(F)cc2)[n+]([O-])c2ccccc21 | . | . | . | . | .
Cc1cccc(NC(=O)Cn2c(=O)n(Cc3ccco3)c(=N)c3c4c(sc32)COC(C)(C)C4)c1 | ? | . | . | . | .
CCCCCc1ccc(-c2ccc(/C=C/C(=O)O)cc2)nc1 | ? | . | ? | . | .[10 µM]
CCn1c2ccccc2c2cc(/C=N/n3cn[nH]c3=S)ccc21 | . | . | 7.1µM | . | 1.1µM
COc1cc(OC)c2c(c1C(CCN1CCN(c3ccccc3)CC1)c1ccc(N(C)C)cc1)OC(=O)CC2c1ccc(N(C)C)cc1 (stereo unspecified) | / | / | . | / | .
Cn1c(SCC(=O)Nc2ccc(Cl)cc2F)nnc1-c1ccco1 | . | . | . | . | .
COc1ccccc1C(=O)Nc1nc2ccccc2[nH]1 | ? | . | 0.501µM | . | 0.251µM
COc1ccc(OC)c(N2C(=O)CC(NNC(=O)c3ccc4c(c3)OCO4)C2=O)c1 (stereo unspecified) | . | . | / | . | /
O=C(Nc1cccc(C(F)(F)F)c1)C1CCCO1 (stereo unspecified) | . | . | . | . | .
Cc1cccc(Cn2c(N3CCN(C)CC3)nc3c2c(=O)n(C)c(=O)n3C)c1 | . | . | . | . | .[1.91 µM]
SMILES | ELG1 repair inh | TSHR antagonist | VP16 counter | B2AR arrestin | RORg inh
COc1cc2c(cc1OC)C1O[C@](CCCCN3C(=O)c4ccccc4C3=O)(C2)OC2=C1C(=O)c1ccccc1C2=O | / | / | .[10 µM] | .[9.22 µM] | .[10 µM]
CCC(=O)c1ccc(OCC(=O)OC(C)C(=O)NCc2ccc3c(c2)OCO3)cc1 (stereo unspecified) | . | . | / | . | /
C=CCn1c(-c2cccc([N+](=O)[O-])c2)n[nH]c1=S | ? | . | 8.91µM | . | 2.24µM
O=C1N[C@@H](Cc2ccccc2)COC(=O)[C@@H](Cc2ccc(F)cc2)CC/C=C/C[C@@H]1CC(=O)N(CCO)Cc1ccccc1 | ? | . | / | . | /
COc1ccc(-c2csc(NC(=O)CC(NC(C)=O)c3ccccc3)n2)cc1OC (stereo unspecified) | . | . | . | . | .
O=C(c1ccc2c3c(cccc13)CC2)C1CCCN(Cc2ccccn2)C1 (stereo unspecified) | ? | . | 11µM | . | 3.5µM
O=C(N/N=C/c1ccccc1O)C1SCCCS1 | . | . | 5µM | . | 0.79µM
CN(Cc1ccon1)Cc1cn(C)nc1-c1cccc(Cl)c1 | ? | . | . | . | .
Cc1noc(C)c1-c1ccc2ncnc(NCc3ccccc3)c2c1 | / | / | . | / | 2.82µM

From PubChem
